Data from PubChem BioAssay (NCI).
The panel holds about 83,000 compounds, 20% with a hit somewhere; the sample as a whole holds those more often.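 Single-concentration screen, 48 h exposure, 96-well plates. Endpoint: percent growth. Below 10 = active.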

What was measured:
Assay in all cases: NCI-60 one-dose screen, 48 h (100 = growth as untreated, 0 = no growth, -100 = all killed)
[1] = system: HCT-15 colon; settings: 10 µM unless noted
[2] = system: HT29 colon; settings: 10 µM unless noted
[3] = system: SNB-75 CNS; settings: 10 µM unless noted
[4] = system: SNB-19 CNS; settings: 10 µM unless noted
[5] = system: U251 CNS; settings: 10 µM unless noted
[6] = system: PC-3 prostate; settings: 10 µM unless noted
[7] = system: SK-MEL-5 melanoma; settings: 10 µM unless noted
[8] = system: UACC-62 melanoma; settings: 10 µM unless noted
[9] = system: LOX IMVI melanoma; settings: 10 µM
[10] = system: SK-MEL-28 melanoma; settings: 10 µM unless noted
[11] = system: SK-MEL-2 melanoma; settings: 10 µM unless noted
[12] = system: EKVX NSCLC; settings: 10 µM unless noted
[13] = system: SN12C renal; settings: 10 µM unless noted
[14] = system: UO-31 renal; settings: 10 µM unless noted
[15] = system: TK-10 renal; settings: 10 µM unless noted
[16] = system: ACHN renal; settings: 10 µM unless noted
[17] = system: CAKI-1 renal; settings: 10 µM unless noted
[18] = system: A498 renal; settings: 10 µM unless noted
[19] = system: MOLT-4 leukemia; settings: 10 µM unless noted
[20] = system: CCRF-CEM leukemia; settings: 10 µM unless noted

Measured: growth

CCOC(=O)c1cc(C)[nH]c(=O)c1C#N
inactive: [1] 101% | [2] 105% | [3] 85.7% | [4] 106% | [5] 102% | [6] 80.7% | [7] 107% | [8] 104% | [9] 97.7% | [10] 112% | [11] 104% | [12] 86.8% | [13] 102% | [14] 105% | [15] 101% | [16] 101% | [17] 56.9% | [18] 108% | [19] 72.1%

O=C(O)C1CCCN1C(=O)OCc1ccccc1 (stereo unspecified)
inactive: [1] 108% | [2] 97.6% | [3] 81.6% | [4] 104% | [5] 108% | [6] 108% | [7] 104% | [8] 109% | [9] 88.4% | [10] 105% | [11] 94.7% | [12] 117% | [13] 103% | [14] 80.9% | [15] 106% | [16] 109% | [17] 94.6% | [18] 108% | [19] 96.2%

CC(c1ccccc1)N(C)C (stereo unspecified)
inactive: [1] 109% | [2] 88.2% | [3] 59.5% | [4] 100% | [5] 102% | [6] 88.6% | [7] 99.6% | [8] 94.5% | [9] 113% | [10] 157% | [11] 84% | [12] 122% | [13] 99.7% | [14] 71.4% | [15] 135% | [16] 109% | [17] 96.5% | [18] 139% | [19] 84.3%

ClCC(Cl)[C@@H]1CC2C=CC1C2 (stereo partly specified)
inactive: [1] 109% | [2] 107% | [3] 93.6% | [4] 104% | [5] 99.5% | [6] 102% | [7] 99.1% | [8] 98.7% | [9] 97.7% | [10] 106% | [11] 112% | [12] 98.3% | [13] 102% | [14] 88.7% | [15] 114% | [16] 108% | [17] 100% | [18] 80.2% | [19] 114%

C=CC(C)C(C)(C)O (stereo unspecified)
inactive: [1] 104% | [2] 101% | [3] 101% | [4] 109% | [5] 103% | [6] 100% | [7] 107% | [8] 102% | [9] 99.2% | [10] 113% | [11] 100% | [12] 105% | [13] 109% | [14] 87.2% | [15] 104% | [16] 106% | [17] 94.5% | [18] 91.4% | [19] 95.2%

CC(C)c1ncc([N+](=O)[O-])n1C
inactive: [1] 101% | [2] 108% | [3] 116% | [4] 111% | [5] 104% | [6] 102% | [7] 114% | [8] 107% | [9] 108% | [10] 119% | [11] 127% | [12] 126% | [13] 109% | [14] 85.3% | [15] 114% | [16] 102% | [17] 94.4% | [20] 102% | [19] 104%

CCOc1ccc2c(c1)c(C)cc(C)[n+]2CC
inactive: [1] 112% | [2] 81.8% | [3] 71.2% | [4] 64.8% | [5] 45.7% | [6] 48.7% | [7] 78.3% | [8] 92.8% | [9] 73.8% | [10] 102% | [11] 97.9% | [12] 35.9% | [13] 64.6% | [14] 65.9% | [15] 97% | [16] 94.1% | [17] 86.2% | [18] 88.9% | [19] 64.6%

CSCCC(NC(=O)C(Cl)Cl)C(=O)O (stereo unspecified)
inactive: [1] 102% | [2] 100% | [3] 85.6% | [4] 107% | [5] 90.9% | [6] 89% | [7] 99.8% | [8] 95.8% | [9] 98.4% | [10] 97% | [11] 102% | [12] 90.2% | [13] 97.5% | [14] 96.3% | [15] 94.1% | [16] 101% | [18] 108% | [19] 90.5%
